Hits are enriched below; roughly 2.6% of the tested compounds scored in any of these assays.
Cruzain inh Det: inhibitors of Trypanosoma cruzi cruzain with detergent | P25779 | purified cruzain, Z-FR-AMC fluorescence, 0.01% Triton | Potency, µM, for inactives: max response, negative = inhibition, hits mostly inhibitors | hit rate 0.43% among 200,000 | AID 1478;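 further: plate controls were neutral wells for no effect and buffer without enzyme for full effect; nearly all actives have a fitted effect of over 40% in size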
Target sequence (P25779 123-467 limits assumed): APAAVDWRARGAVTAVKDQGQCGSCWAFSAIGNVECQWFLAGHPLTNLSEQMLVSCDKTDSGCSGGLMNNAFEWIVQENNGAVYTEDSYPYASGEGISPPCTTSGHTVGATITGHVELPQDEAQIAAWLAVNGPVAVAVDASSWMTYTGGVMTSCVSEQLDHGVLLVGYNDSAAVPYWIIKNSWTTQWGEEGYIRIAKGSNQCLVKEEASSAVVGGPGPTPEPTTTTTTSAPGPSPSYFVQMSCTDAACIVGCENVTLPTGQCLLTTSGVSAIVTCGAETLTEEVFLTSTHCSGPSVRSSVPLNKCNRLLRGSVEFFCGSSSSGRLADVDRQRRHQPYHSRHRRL
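Enzyme 1.5 nM, Z-FR-AMC 2 uM, NaOAc 100 mM pH 5.5, DTT 5 mM, Triton X-100 0.01%; 15 min RT compound preincubation; kinetic ex360/em450, 60 s delta.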
Cruzain inh noDet: cruzain (T. cruzi) inhibition without detergent; P25779; purified cruzain, Z-FR-AMC fluorescence, no detergent; Potency, µM, for inactives: max response, negative = inhibition, actives largely listed as inhibitors; hit rate 2.3% among 200,000;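 further: plate controls were enzyme without inhibitor for no effect and buffer without enzyme for full effect; nearly all actives have a fitted effect of over 40% in size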
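Detergent-free condition (0.00005% Triton X-100) in acetate buffer pH 5.5 with DTT. 1.5 nM enzyme and compound were pre-mixed 15 min, then 2 uM Z-FR-AMC substrate added; reaction progress from fluorescence change between first and third reads (60 s).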
Starred values were filed as active, the others as inactive. The call rests on the fitted dose curve; in most records, active means well fitted curve in the direction sought with a large enough effect; inconclusive means small, poorly fitted or top-dose-only effect, or another doubt; inactive means no such curve, though single readings can be large; an effect the other way counts as inactive or inconclusive. Potency means the concentration at half of the fitted maximal effect.

CCCCCCC(=O)Nc1nc(C)c(-c2csc(Nc3ccc(Cl)cc3)n2)s1 was read as Cruzain inh Det 4.5% and Cruzain inh noDet inconclusive.
For COc1cc(NC(=O)c2cc(Cl)ccc2Cl)ccc1-c1cc2ccccc2oc1=O the results were Cruzain inh Det -14.9% and Cruzain inh noDet 20µM*.
Screening COc1ccccc1NC(=O)Cn1c(SCC(=O)N(C)c2ccccc2)nc2ccccc21 returned Cruzain inh Det 1.4% and Cruzain inh noDet 22.9%.
`Oc1c(Br)cc(Br)cc1CN1CCN(Cc2ccccc2)CC1` gave Cruzain inh Det -2.1% and Cruzain inh noDet 1.6%.
For COc1cc2oc(=O)cc(-c3ccc(-c4ccc(C#N)cc4)cc3)c2c(OC)c1OC the results were Cruzain inh Det 0.7% and Cruzain inh noDet 35.5µM*.
Screening CCOC(=O)c1ccc(NC(=O)CSc2ncc(S(=O)(=O)c3ccc(C)c(Cl)c3)c(=O)[nH]2)cc1 returned Cruzain inh Det 28.2µM* and Cruzain inh noDet inconclusive.
Screening C/C(=N\NC(=S)NC(C)C)c1ccc(Cl)s1 returned Cruzain inh Det -11.3% and Cruzain inh noDet -9.6%.
`COc1ccc2c(c1)O[C@@H](c1cccc(C(F)(F)F)c1)[C@H](OC(=O)NCc1ccc3c(c1)OCO3)C2=O` gave Cruzain inh Det -2.2% and Cruzain inh noDet -1.6%.
`CCSc1nnc(NC(=O)c2ccccn2)s1` gave Cruzain inh Det -6.6% and Cruzain inh noDet 8.9%.
`O=C1C2CCCN2c2ccc(S(=O)(=O)N3CCOCC3)cc2N1Cc1ccccc1F` (stereo not drawn) gave Cruzain inh Det -2.7% and Cruzain inh noDet 6.7%.
For O=S(=O)(c1ccc(Cl)cc1)c1nc(-c2cccs2)oc1SCc1ccc(F)cc1 the results were Cruzain inh Det -9.0% and Cruzain inh noDet 2.9%.
Screening Cc1cc(C)c(NC(=O)C2CCN(c3nnc(C)c4c(C)n(-c5ccccc5)nc34)CC2)c(C)c1 returned Cruzain inh Det -17.5% and Cruzain inh noDet 18.8%.
`Nc1ccc(Oc2ccc3nc(-c4ccccc4)c(-c4ccc([N+](=O)[O-])cc4)nc3c2)cc1` gave Cruzain inh Det 6.3% and Cruzain inh noDet 15.8µM*.
`COc1ccc(NS(=O)(=O)c2ccc(O)c(C(=O)OCC(=O)Nc3ccc4c(c3)OCCO4)c2)cc1` gave Cruzain inh Det -2.8% and Cruzain inh noDet 7.94µM*.
For COC(=O)c1ccc(NC(=O)CN2CCCN(Cc3ccc(Cl)cc3)S2(=O)=O)cc1 the results were Cruzain inh Det -7.3% and Cruzain inh noDet 16.3%.
For CC1=NN(c2ccccc2)C(=O)/C1=C/c1c(O)n(-c2ccc(F)c(Cl)c2)[nH]c1=O the results were Cruzain inh Det 22.4µM* and Cruzain inh noDet -5.5%.
For CCn1c2ccccc2c2nnc(SCCN3CCCCC3)nc21 the results were Cruzain inh Det -7.1% and Cruzain inh noDet -1.0%.
CCc1ccc(OCC(=O)Nc2cc3oc4ccccc4c3cc2OC)cc1 was read as Cruzain inh Det 0.3% and Cruzain inh noDet 1.0%.
For COc1ccc(OC)c(NC(=O)C2CCN(S(=O)(=O)c3ccc4c(c3)CCCC(=O)N4)CC2)c1 the results were Cruzain inh Det -2.1% and Cruzain inh noDet 10.7%.
N/C(=N\OC(=O)c1ccc2ccccc2c1)c1ccc(Br)cc1 was read as Cruzain inh Det -1.6% and Cruzain inh noDet 10µM*.
`Cc1cc2oc(C(=O)Nc3ccc(S(=O)(=O)N4CCC(C)CC4)cc3)cc(=O)c2cc1C` gave Cruzain inh Det 0.4% and Cruzain inh noDet 7.4%.
`CCc1ccc(N2C(=O)CSC23C(=O)N(Cc2ccc(C)cc2)c2ccccc23)cc1` (stereo not drawn) gave Cruzain inh Det -8.6% and Cruzain inh noDet -25.6%.
CC(=O)c1cccc(NC(=O)CCCN2C(=O)COc3ccc(C)cc32)c1 was read as Cruzain inh Det 17.8µM* and Cruzain inh noDet inconclusive.
c1csc(CNc2ncncc2-c2ccoc2)c1 was read as Cruzain inh Det 3.2% and Cruzain inh noDet 9.5%.
For Cc1ccc(S(=O)(=O)c2nc(C)oc2NCc2ccccc2)cc1 the results were Cruzain inh Det 20µM* and Cruzain inh noDet 20µM*.
Screening Cc1ccc(Cn2c(C)c(CNCc3ccccc3F)c(C(=O)O)c2C)cc1 returned Cruzain inh Det -3.1% and Cruzain inh noDet 1.0%.
Screening O=[N+]([O-])c1ccc(-c2nc(-c3cccs3)c(-c3cccs3)[nH]2)cc1 returned Cruzain inh Det -2.4% and Cruzain inh noDet 31.6µM*.
`c1ccc(-c2nc(CSc3nnnn3-c3ccccc3)cs2)cc1` gave Cruzain inh Det -1.3% and Cruzain inh noDet -1.7%.
Screening C[C@@H](C(=O)Nc1ccc2ccccc2c1)[C@@H]1C[C@@]1(C)[C@@H](NC(=O)Oc1ccc(F)cc1)c1ccccc1 returned Cruzain inh Det 3.2% and Cruzain inh noDet 7.94µM*.
Screening N/C(=N\OC(=O)Oc1ccccc1)c1cccc([N+](=O)[O-])c1 returned Cruzain inh Det -7.0% and Cruzain inh noDet 3.6%.
Screening O=C(Nc1nnc(-c2ccc3c(c2)OCCO3)o1)c1ccc(Cc2ccccc2)cc1 returned Cruzain inh Det 0.4% and Cruzain inh noDet 12.6µM*.
`Cc1ccc(C(=O)N2CCN(c3ccc(Cl)cc3)CC2)cc1` gave Cruzain inh Det 1.1% and Cruzain inh noDet -7.3%.
Screening O=C(Nc1ccc2[nH]c3c(c2c1)CCCC3)c1ccco1 returned Cruzain inh Det -10.2% and Cruzain inh noDet -16.7%.
Screening Nc1ccc(-c2ccc(Nc3cc(S(=O)(=O)O)c(N)c4c3C(=O)c3ccccc3C4=O)cc2)c(S(=O)(=O)O)c1 returned Cruzain inh Det 2.9% and Cruzain inh noDet -1.1%.
COc1cc(Cl)c(NC(=O)CCc2nc3cccnc3n2-c2ccccc2)c(OC)c1 was read as Cruzain inh Det -3.6% and Cruzain inh noDet inconclusive.
`Cc1nn2cc(-c3ccc(-c4ccccc4)cc3)nc2s1` gave Cruzain inh Det -0.9% and Cruzain inh noDet 12.6µM*.
Screening Cc1cccc(NC(=O)c2oc3ccccc3c2NC(=O)Cc2coc3c(C)c(C)ccc23)c1 returned Cruzain inh Det -2.2% and Cruzain inh noDet -10.2%.
Screening O=C(Nc1ncc(Cc2ccc(SC(F)F)cc2)s1)c1ccc(OC(F)F)cc1 returned Cruzain inh Det -2.9% and Cruzain inh noDet 20µM*.
Screening CCCn1c(SCC(=O)N2N=C3/C(=C/c4ccc(OC)cc4)CCCC3C2c2ccc(OC)cc2)n[nH]c1=O (stereo not drawn) returned Cruzain inh Det -11.1% and Cruzain inh noDet 14.9%.
COc1ccccc1CNC(=O)c1cc2cccc3c2n1CCS3 was read as Cruzain inh Det -8.2% and Cruzain inh noDet 25.1µM*.
CC(=O)c1ccc(NC(=O)c2ccc(-c3nc(CSc4ccccc4)c(C)o3)cc2)cc1 was read as Cruzain inh Det -2.4% and Cruzain inh noDet 10µM*.
Cc1ccc(S(=O)(=O)NCCc2cn3c(C)csc3n2)cc1 was read as Cruzain inh Det -1.6% and Cruzain inh noDet -0.8%.
Screening Cc1ccc(NC(=O)Cn2nnc(C(=O)NCCc3ccccc3)c2N)cc1Cl returned Cruzain inh Det -3.8% and Cruzain inh noDet inconclusive.
Screening CO/N=C(\C(=O)NC1C(=O)N2C(C(=O)OCOC(=O)C(C)(C)C)=C(/C=C\c3scnc3C)CSC12)c1csc(N)n1 (stereo not drawn) returned Cruzain inh Det -19.7% and Cruzain inh noDet 19.4%.
